Among the test systems are NCI-H23 lung; NCI-H226 lung; NCI-H322M lung; HOP-62 NSCLC; NCI-H460 lung; NCI-H522 lung; A549/ATCC NSCLC; 786-0 renal; COLO 205 colon; DU-145 prostate; K-562 leukemia; MALME-3M melanoma; MDA-MB-231 breast; RXF 393 renal; SF-268 CNS; SF-295 CNS; SF-539 CNS; UACC-257 melanoma; M14 melanoma; HCT-15 colon.
Holding throughout (test): NCI-60 one-dose screen, 48 h (100 = growth as untreated, 0 = no growth, -100 = all killed)
Common to all, as to conditions: 10 µM

Molecules are shown by their SMILES. The panel holds about 83,000 compounds, 20% with a hit somewhere; the sample as a whole holds those more often.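 Note: values are percent growth. 100 is the growth of untreated cells, values between 100 and 0 indicate rising inhibition; between -100 and 0 indicates cell death.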 A number with no mark means an inactive call. The source made the active and inactive calls. Rule for the calls: active = growth percent below 10; inactive = the rest.

As for `O=C(Nc1nc2ccccc2s1)Nc1ccc([N+](=O)[O-])cc1Cl`, the growth in the test with NCI-H23 lung was 36.9%; in the test on NCI-H226 lung it was 103%; in the test with NCI-H322M lung it was 33.3%; with HOP-62 NSCLC, 110%; with NCI-H460 lung, 32.6%; in the test with NCI-H522 lung, -22.6% (active). For the same compound, the growth in the test on A549/ATCC NSCLC was -53.1% (active); with 786-0 renal, -23.5% (active); in the test with COLO 205 colon it was 111%; in the test on DU-145 prostate, 87%; in the test on K-562 leukemia, 58.8%; with MALME-3M melanoma it was 96.4%. The growth with MDA-MB-231 breast was 40.1%; with RXF 393 renal, -17.7% (active); in the test on SF-268 CNS, 3.97% (active); in the test with SF-295 CNS, 67.8%; in the test on SF-539 CNS it was -48.5% (active); in the test on UACC-257 melanoma, -10.6% (active). Further, the results for the growth in the test with M14 melanoma and with HCT-15 colon were 79.7% and 87.2%, respectively.

With `Clc1ccc(Sc2nc(NC3CC3)nc(Sc3ccc(Cl)cc3)n2)cc1`, the growth in the test on NCI-H23 lung was 81%; with NCI-H226 lung, 83.4%; with NCI-H322M lung it was 86.7%; in the test with HOP-62 NSCLC, 102%; with NCI-H460 lung, 89.3%; with NCI-H522 lung it was 59.1%. For the same compound, the growth was 80.9% in the test on A549/ATCC NSCLC; 87.5% in the test on 786-0 renal; 74% in the test with COLO 205 colon; 92.8% in the test on DU-145 prostate; 75.2% in the test on K-562 leukemia; 80.7% in the test on MALME-3M melanoma. Moreover, the growth in the test with MDA-MB-231 breast was 81.1%; in the test on RXF 393 renal, 79.1%; in the test on SF-268 CNS, 79.3%; in the test on SF-295 CNS it was 67.4%; in the test with SF-539 CNS it was 95%; in the test with UACC-257 melanoma it was 89.6%. In addition, the growth was 86.2% in the test with M14 melanoma and 71.3% in the test on HCT-15 colon.

As to `N=C(N)c1ccc(-c2ccc(-c3ccccc3)o2)nc1`, the growth with NCI-H23 lung is 101%; in the test on NCI-H226 lung it was 90.4%; in the test on NCI-H322M lung, 91.7%; with HOP-62 NSCLC, 91.8%; in the test on NCI-H460 lung it was 90.3%; with NCI-H522 lung, 93.8%. Besides, the growth with A549/ATCC NSCLC is 77.8%; in the test on 786-0 renal it was 90.7%; with COLO 205 colon it was -13% (active); in the test on DU-145 prostate, 103%; in the test on K-562 leukemia it was 30.2%; in the test with MALME-3M melanoma, 91.9%. Also, the growth is 50.2% in the test on MDA-MB-231 breast; 106% in the test with RXF 393 renal; 91.2% in the test on SF-268 CNS; 81% in the test with SF-295 CNS; 92% in the test with SF-539 CNS; 94.6% in the test with UACC-257 melanoma. The growth was 97.9% in the test on M14 melanoma and 81.1% in the test on HCT-15 colon.

On to `O=C(Nc1ccccc1)Nc1cccc(-n2cc(-c3ccncc3)c(-c3ccc(O)c(Cl)c3)n2)c1`, for which the growth in the test on NCI-H23 lung was 74.2%; in the test with NCI-H226 lung, 93.8%; in the test on NCI-H322M lung, 43.3%; with HOP-62 NSCLC, 77.7%; with NCI-H460 lung, 25.2%; in the test on NCI-H522 lung it was 51.4%. Moreover, the growth in the test with A549/ATCC NSCLC is 35.5%; in the test on 786-0 renal it was 38.5%; in the test with COLO 205 colon, 111%; with DU-145 prostate, 71.1%; with K-562 leukemia, 24.4%; in the test on MALME-3M melanoma, 20.2%. Moreover, the growth with MDA-MB-231 breast was 15.6%; with RXF 393 renal it was 47%; with SF-268 CNS, 71.7%; in the test on SF-295 CNS it was -21.7% (active); in the test with SF-539 CNS, 0.346% (active); in the test with UACC-257 melanoma, 10.3%. Further, the growth is 31.8% in the test on M14 melanoma and 24.7% in the test with HCT-15 colon.

For `COc1cc(Cl)cc(-c2nn(-c3cccc(NC(=O)c4ccc(Cl)c(Cl)c4)c3)cc2-c2ccncc2)c1`, the growth is 75.3% in the test on NCI-H23 lung; 66.3% in the test with NCI-H226 lung; 84.5% with NCI-H322M lung; 105% in the test with HOP-62 NSCLC; 65.2% in the test with NCI-H460 lung; 53.7% in the test with NCI-H522 lung. The growth with A549/ATCC NSCLC was 59.7%; in the test with 786-0 renal, 74.1%; with COLO 205 colon, 81.5%; in the test on DU-145 prostate it was 88.5%; with K-562 leukemia, 46.3%; in the test on MALME-3M melanoma it was 96.4%. Further, the growth was 33.9% with MDA-MB-231 breast; 59.2% in the test with RXF 393 renal; 82.4% in the test with SF-268 CNS; 36.1% with SF-295 CNS; 74.5% in the test with SF-539 CNS; 84.2% in the test on UACC-257 melanoma. Besides, the growth was 68.9% in the test with M14 melanoma and 57.9% in the test with HCT-15 colon.

As for `C/C(=N\Nc1nc2ccccc2s1)c1ccncn1`, the growth is 42.3% in the test with NCI-H23 lung; 41.9% in the test with NCI-H226 lung; 46.2% in the test on NCI-H322M lung; 41.3% in the test with HOP-62 NSCLC; 23.2% in the test on NCI-H460 lung; 4.38% (active) with NCI-H522 lung. Also, the growth was 50.6% in the test with A549/ATCC NSCLC; 38.3% in the test with 786-0 renal; 7.12% (active) in the test on COLO 205 colon; 28.3% with DU-145 prostate; 0.401% (active) with K-562 leukemia; 43.2% with MALME-3M melanoma. Besides, the growth was 31.3% in the test with MDA-MB-231 breast; 9.64% (active) in the test on RXF 393 renal; 45.5% with SF-268 CNS; 39.3% in the test with SF-295 CNS; 40.8% with SF-539 CNS; 55.6% with UACC-257 melanoma. Further, the growth with M14 melanoma is 34.9%; in the test on HCT-15 colon, 18.6%.

Consider `CC(=O)c1nc2ccccc2n1CCNC(N)=O`, for which the growth was 82.1% in the test with NCI-H23 lung; 100% with NCI-H226 lung; 95% with NCI-H322M lung; 70.3% with HOP-62 NSCLC; 55.2% in the test with NCI-H460 lung; 61.8% in the test on NCI-H522 lung. The growth in the test on A549/ATCC NSCLC was 62.3%; in the test on 786-0 renal it was 95.1%; in the test with COLO 205 colon, 69.7%; in the test with DU-145 prostate, 93.2%; in the test on K-562 leukemia, 44.1%; in the test with MALME-3M melanoma, 55.8%. Also, the growth is 77.2% in the test with MDA-MB-231 breast; 90.9% in the test on RXF 393 renal; 71.9% in the test on SF-268 CNS; 127% with SF-295 CNS; 79.7% with SF-539 CNS; 94.8% with UACC-257 melanoma. The growth with M14 melanoma is 73.8%; in the test on HCT-15 colon, 103%.
